Calls of active or inactive are those of the source. How the source made its calls: active means hit-call score of the fitted dose curve at least 0.9, where 1 is the maximum; inactive means score below 0.9.

Outcome and AC50 data for seven compounds are collected here from PubChem BioAssay (EPA / NIEHS).

What all share (details): mRNA level, 48 h; actives raise or lower the signal
Read-out in experiment [1]: Bcl-2 (BAX) gene, BAX (gene 581)
Nature of the experiment: LTEA_HepaRG_BAX: Life Technologies and Expression Analysis (LTEA) Assay for Bcl-2 (BAX) gene using HepaRG (AID 2283470). The method, boiled down:
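Gene expression measured by Fluidigm qRT-PCR with three housekeeping genes for normalisation. HepaRG cells, plated 48 h beforehand, treated 48 h at up to 100 uM (8-point, half-log) in 0.5% DMSO. Bidirectional fitting versus DMSO.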

Read-out in experiment [2]: adenosine kinase (ADK) gene, ADK (gene 132)
The experiment can be described thus: LTEA_HepaRG_ADK: Life Technologies and Expression Analysis (LTEA) Assay for adenosine kinase (ADK) gene using HepaRG (AID 2283471). The method, boiled down: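 Read-out is ADK transcript level measured by qRT-PCR and normalised to three housekeeping genes. Cells are human HepaRG, dosed for 48 h at up to 100 uM in 0.5% DMSO. Gain or loss of signal is fitted against DMSO controls.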

Read-out in experiment [3]: Alpha-fetoprotein (AFP) gene, AFP (gene 174)
The experiment can be described thus: LTEA_HepaRG_AFP: Life Technologies and Expression Analysis (LTEA) Assay for Alpha-fetoprotein (AFP) gene using HepaRG (AID 2283472). In short, it runs like this: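 AFP transcript measured by TaqMan qRT-PCR with three housekeeping genes for normalization, after 48 h chemical treatment of HepaRG cells (top 100 uM, half-log steps, 0.5% DMSO). Gain or loss fitted against vehicle.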

Read-out in experiment [4]: BCL2L11 (gene 10018)
Nature of the experiment: LTEA_HepaRG_BCL2L11: Life Technologies and Expression Analysis (LTEA) Assay for Bcl-2 (BCL2L11) gene using HepaRG (AID 2283473). The method, boiled down:
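Human hepatic HepaRG cultures are treated 48 h with test chemicals (maximum 100 uM, 0.5% DMSO vehicle). Expression of BCL2L11 is measured by qRT-PCR against ACTB, GAPDH and POLR2A, with activity in either direction scored relative to vehicle.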

Read-out in experiment [5]: Apolipoprotein A-V (APOA5) gene, APOA5 (gene 116519)
Nature of the experiment: LTEA_HepaRG_APOA5: Life Technologies and Expression Analysis (LTEA) Assay for Apolipoprotein A-V (APOA5) gene using HepaRG (AID 2283474). In short, it runs like this:
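Concentration-response of APOA5 expression in HepaRG: eight half-log doses to 100 uM, 48 h, qRT-PCR normalized to ACTB/GAPDH/POLR2A, bidirectional fitting with 0.5% DMSO as baseline.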

Read-out in experiment [6]: Apoptosis regulator Bcl-2 (Homo sapiens) (UniProt P10415)
Nature of the experiment: LTEA_HepaRG_BCL2: Life Technologies and Expression Analysis (LTEA) Assay for Bcl-2 gene using HepaRG (AID 2283475). The method, boiled down: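 qRT-PCR of BCL2 transcript, normalized to three housekeeping genes (ACTB, GAPDH, POLR2A), after 48 h chemical exposure of HepaRG cells; concentrations top 100 uM with half-log dilutions, 0.5% DMSO vehicle, duplicates; changes up or down fitted relative to vehicle.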

Read-out in experiment [7]: Bcl-2 (BID) gene, BID (gene 637)
The experiment can be described thus: LTEA_HepaRG_BID: Life Technologies and Expression Analysis (LTEA) Assay for Bcl-2 (BID) gene using HepaRG (AID 2283476). The method, boiled down:
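Duplicate 48 h treatments of HepaRG cells in serum-free induction medium spanned 100 uM downward in half-log steps, 0.5% DMSO. Transcript change quantified by qRT-PCR against three housekeeping genes, fitted up or down versus DMSO.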

Read-out in experiment [8]: Caspase-3 (Homo sapiens) (UniProt P42574)
The experiment can be described thus: LTEA_HepaRG_CASP3: Life Technologies and Expression Analysis (LTEA) Assay for cysteine-aspartic acid protease (CASP3) using HepaRG (AID 2283477). The method, boiled down:
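Transcript-level assay: CASP3 mRNA in human HepaRG after 48 h treatment, eight half-log concentrations from 100 uM in 0.5% DMSO, quantified by qRT-PCR.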

Read-out in experiment [9]: Cytochrome P450 (CYP24A1), CYP24A1 (gene 1591)
Nature of the experiment: LTEA_HepaRG_CYP24A1: Life Technologies and Expression Analysis (LTEA) Assay for Cytochrome P450 (CYP24A1) using HepaRG (AID 2283478). The method, boiled down:
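Gene expression of CYP24A1 by TaqMan qRT-PCR in HepaRG after 48 h treatment, highest concentration 100 uM; activity fitted in both directions relative to DMSO vehicle.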

Read-out in experiment [10]: cysteine-aspartic acid protease (CASP8), CASP8 (gene 841)
Nature of the experiment: LTEA_HepaRG_CASP8: Life Technologies and Expression Analysis (LTEA) Assay for cysteine-aspartic acid protease (CASP8) using HepaRG (AID 2283480). The method, boiled down: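 Concentration-response in duplicate up to 100 uM (half-log steps, 0.5% DMSO) on differentiated HepaRG cultures for 48 h. Expression change of CASP8 mRNA is determined by TaqMan qRT-PCR with housekeeping-gene normalization.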

Read-out in experiment [11]: Cytochrome P450 (CYP2B6), CYP2B6 (gene 1555)
Nature of the experiment: LTEA_HepaRG_CYP2B6: Life Technologies and Expression Analysis (LTEA) Assay for Cytochrome P450 (CYP2B6) using HepaRG (AID 2283481). The method, boiled down:
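Human HepaRG, 48 h dosing, 0.5% DMSO vehicle, top dose 100 uM. CYP2B6 transcript by qRT-PCR, housekeeping-normalized, bidirectional curve fit.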

Read-out in experiment [12]: Cytochrome P450 2C19 (Homo sapiens) (UniProt P33261)
The experiment can be described thus: LTEA_HepaRG_CYP2C19: Life Technologies and Expression Analysis (LTEA) Assay for CYP2C19 using HepaRG (AID 2283482). The method, boiled down:
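Endpoint: CYP2C19 mRNA change, bidirectional fit vs 0.5% DMSO. Cells: HepaRG, 48 h exposure, eight-point series topping at 100 uM. Quantitation: qRT-PCR normalized to ACTB, GAPDH, POLR2A.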

Read-out in experiment [13]: CYP2C8 (gene 1558)
Nature of the experiment: LTEA_HepaRG_CYP2C8: Life Technologies and Expression Analysis (LTEA) Assay for CYP2C8 using HepaRG (AID 2283483). The method, boiled down: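 This is a transcriptional endpoint in HepaRG cultures: 48 h exposure, highest concentration 100 uM. CYP2C8 mRNA is quantified by TaqMan qRT-PCR.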

Read-out in experiment [14]: CYP2C9 (gene 1559)
The experiment can be described thus: LTEA_HepaRG_CYP2C9: Life Technologies and Expression Analysis (LTEA) Assay for CYP2C9 using HepaRG (AID 2283484). The method, boiled down:
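Eight-point concentration-response (highest 100 uM, half-log dilutions) in HepaRG cells for 48 h; CYP2C9 expression by qRT-PCR normalized to ACTB, GAPDH, POLR2A. Bidirectional fit, DMSO baseline.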

Read-out in experiment [15]: CYP2E1 (gene 1571)
Nature of the experiment: LTEA_HepaRG_CYP2E1: Life Technologies and Expression Analysis (LTEA) Assay for CYP2E1 using HepaRG (AID 2283485). The method, boiled down: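 CYP2E1 transcript measured by Fluidigm qRT-PCR against three housekeeping genes in human HepaRG cells treated 48 h (top 100 uM, half-log steps, 0.5% DMSO vehicle). Gain or loss fitted relative to DMSO baseline.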

Read-out in experiment [16]: Cytochrome P450 3A4 (Homo sapiens) (UniProt P08684)
The experiment can be described thus: LTEA_HepaRG_CYP3A4: Life Technologies and Expression Analysis (LTEA) Assay for CYP3A4 using HepaRG (AID 2283487). The method, boiled down: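 HepaRG, 48 h exposure, 8-pt CRC from 100 uM (half-log), 0.5% DMSO, duplicates; serum-free induction medium. Readout: CYP3A4 mRNA, qRT-PCR, ACTB/GAPDH/POLR2A normalization. Bidirectional fit vs DMSO.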

Read-out in experiment [17]: DNA damage-inducible transcript 3 (DDIT3), DDIT3 (gene 1649)
Nature of the experiment: LTEA_HepaRG_DDIT3: Life Technologies and Expression Analysis (LTEA) Assay for DNA damage-inducible transcript 3 (DDIT3) using HepaRG (AID 2283488). In short, it runs like this: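 DDIT3 transcript was quantified by qRT-PCR with ACTB/GAPDH/POLR2A normalization after 48 h chemical treatment of differentiated HepaRG cells in 0.5% DMSO. Dosing was eight-point, half-log, top 100 uM, duplicate wells. Curves fitted bidirectionally versus DMSO.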

Read-out in experiment [18]: Pro-epidermal growth factor (Homo sapiens) (UniProt P01133)
The experiment can be described thus: LTEA_HepaRG_EGF: Life Technologies and Expression Analysis (LTEA) Assay for Epidermal growth factor (EGF) using HepaRG (AID 2283489). In short, it runs like this:
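Concentration-response mRNA assay: HepaRG cells dosed 48 h (max 100 uM, 0.5% DMSO), EGF measured by qRT-PCR and normalized to ACTB/GAPDH/POLR2A.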

Read-out in experiment [19]: CYP4A11 (gene 1579)
Nature of the experiment: LTEA_HepaRG_CYP4A11: Life Technologies and Expression Analysis (LTEA) Assay for CYP4A11 using HepaRG (AID 2283486). In short, it runs like this:
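Human hepatic HepaRG cultures receive duplicate 48 h exposures across a concentration-response series topping at 100 uM. Expression changes in CYP4A11 are measured by qRT-PCR relative to DMSO controls.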

Chain of Cytochrome P450 3A4 (Homo sapiens) (P08684 whole entry, looked up): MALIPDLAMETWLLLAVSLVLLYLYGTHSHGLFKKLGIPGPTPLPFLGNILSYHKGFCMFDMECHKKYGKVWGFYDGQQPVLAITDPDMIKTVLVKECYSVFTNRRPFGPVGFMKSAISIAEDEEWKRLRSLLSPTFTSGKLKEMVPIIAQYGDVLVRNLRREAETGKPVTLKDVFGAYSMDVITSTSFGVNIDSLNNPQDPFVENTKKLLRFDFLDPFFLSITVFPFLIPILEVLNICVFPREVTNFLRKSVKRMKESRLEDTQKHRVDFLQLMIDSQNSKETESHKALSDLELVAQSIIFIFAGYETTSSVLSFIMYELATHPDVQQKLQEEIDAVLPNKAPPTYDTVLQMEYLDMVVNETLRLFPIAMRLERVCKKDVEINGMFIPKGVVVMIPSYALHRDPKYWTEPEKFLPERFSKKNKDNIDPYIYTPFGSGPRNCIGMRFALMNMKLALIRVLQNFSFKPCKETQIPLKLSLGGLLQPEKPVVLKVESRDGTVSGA
Chain of Caspase-3 (Homo sapiens) (P42574 whole entry, looked up): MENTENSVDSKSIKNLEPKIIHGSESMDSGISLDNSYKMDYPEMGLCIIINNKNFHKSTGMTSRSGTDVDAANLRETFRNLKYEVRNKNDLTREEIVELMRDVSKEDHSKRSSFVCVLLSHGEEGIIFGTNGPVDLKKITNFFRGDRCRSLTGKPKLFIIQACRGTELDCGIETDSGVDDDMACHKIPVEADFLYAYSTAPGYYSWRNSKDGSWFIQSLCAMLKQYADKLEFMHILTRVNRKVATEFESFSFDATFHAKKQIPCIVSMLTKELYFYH
Chain of Apoptosis regulator Bcl-2 (Homo sapiens) (P10415 whole entry, looked up): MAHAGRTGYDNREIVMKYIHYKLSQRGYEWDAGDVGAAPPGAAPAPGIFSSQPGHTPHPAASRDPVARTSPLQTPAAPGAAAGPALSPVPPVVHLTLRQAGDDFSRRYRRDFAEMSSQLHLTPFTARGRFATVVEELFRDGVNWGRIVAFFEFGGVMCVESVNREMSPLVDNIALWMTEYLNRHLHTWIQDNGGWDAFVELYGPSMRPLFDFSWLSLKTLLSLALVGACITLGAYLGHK
Chain of Cytochrome P450 2C19 (Homo sapiens) (P33261 whole entry, looked up): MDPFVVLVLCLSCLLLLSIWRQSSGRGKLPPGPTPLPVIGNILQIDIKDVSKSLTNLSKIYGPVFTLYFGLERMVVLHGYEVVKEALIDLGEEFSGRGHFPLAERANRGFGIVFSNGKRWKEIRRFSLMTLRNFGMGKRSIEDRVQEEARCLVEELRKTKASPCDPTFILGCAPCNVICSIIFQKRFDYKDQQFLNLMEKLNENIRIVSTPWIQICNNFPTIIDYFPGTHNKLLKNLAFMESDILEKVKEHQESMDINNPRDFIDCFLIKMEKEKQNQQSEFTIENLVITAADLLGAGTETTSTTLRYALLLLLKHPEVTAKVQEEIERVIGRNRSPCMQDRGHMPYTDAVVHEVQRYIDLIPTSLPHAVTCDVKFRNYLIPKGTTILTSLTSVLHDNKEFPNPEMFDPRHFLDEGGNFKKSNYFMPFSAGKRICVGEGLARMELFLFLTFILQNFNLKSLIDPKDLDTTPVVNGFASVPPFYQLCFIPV

Consider `C=C(C)CN(CC)c1c([N+](=O)[O-])cc(C(F)(F)F)cc1[N+](=O)[O-]`, for which the outcome in experiment [1], in experiment [2], in experiment [3], in experiment [4], in experiment [5] and in experiment [6] was inactive. The call in [7], in [8], in [9], in experiment [10], in experiment [13] and in [14] was inactive. The compound was called inactive in [17] and in experiment [18]. The AC50 in experiment [11] was 23.6 µM (active); in experiment [12], 50 µM (active); in [15], 87.9 µM (active); in experiment [16], 50 µM (active).
As to `COCc1cnc(C2=NC(C)(C(C)C)C(=O)N2)c(C(=O)O)c1` (centres undefined), the call in experiment [1], in experiment [2], in [3], in [4], in experiment [5] and in experiment [6] was inactive. Moreover, the result in [7], in [8], in [9], in experiment [10], in experiment [11] and in [12] was inactive. Moreover, the outcome in [14], in experiment [15], in [19], in experiment [16], in [17] and in experiment [18] was inactive.
In the case of `COC(=O)c1c(C(F)F)nc(C(F)(F)F)c(C2=NCCS2)c1CC(C)C`, the compound was called inactive in experiment [1], in experiment [2], in experiment [3], in experiment [4], in experiment [5] and in [6]. Moreover, the compound was classed as inactive in [7], in [8], in [9], in experiment [10], in [14] and in [17]. Further, the compound was classed as inactive in experiment [18]. Besides, the AC50 in experiment [11] was 19.7 µM (active); in experiment [12], 50 µM (active); in [13], 50 µM (active); in experiment [15], 10.3 µM (active); in [16] it was 4.46 µM (active).
`CCCCC(O)(Cn1cncn1)c1ccc(Cl)cc1Cl` (centres undefined): the AC50 in [1] is 74.6 µM (active); in experiment [3] it was 68.4 µM (active); in [5], 65.6 µM (active); in experiment [6], 59.5 µM (active); in [11], 80.1 µM (active); in experiment [12], 83.2 µM (active). The AC50 in experiment [13] was 78.5 µM (active); in experiment [14], 73.8 µM (active); in experiment [15] it was 46.4 µM (active); in experiment [16], 85.6 µM (active); in [17], 77.4 µM (active). Besides, the result in [2], in experiment [4], in experiment [7], in experiment [8], in [9] and in experiment [10] was inactive. For the same compound, the call in experiment [18] was inactive.
Regarding `CC1(C)CON(Cc2ccccc2Cl)C1=O`, the outcome in [1], in experiment [2], in [3], in [4], in experiment [5] and in experiment [6] was inactive. Moreover, the outcome in experiment [7], in [8], in experiment [9], in [10], in experiment [14] and in experiment [17] was inactive. Moreover, the call in experiment [18] was inactive. The AC50 in experiment [11] was 2.45 µM (active); in experiment [12], 6.15 µM (active); in experiment [15], 31.4 µM (active); in [16], 5.64 µM (active).
As to `COC(=O)N(C(=O)N1CO[C@@]2(C(=O)OC)Cc3cc(Cl)ccc3C2=N1)c1ccc(OC(F)(F)F)cc1`, the call in [1], in experiment [2], in [5], in experiment [6], in [7] and in experiment [8] was inactive. Moreover, the result in [9], in experiment [10], in [17] and in experiment [18] was inactive. Further, the AC50 in experiment [3] was 40 µM (active); in experiment [4] it was 12.7 µM (active); in experiment [11], 0.89 µM (active); in experiment [12], 9.46 µM (active); in experiment [14], 64.8 µM (active); in experiment [15], 24 µM (active). For the same compound, the AC50 in experiment [16] is 9.42 µM (active).
On to `CSC(=O)c1c(C(F)F)nc(C(F)(F)F)c(C(=O)SC)c1CC(C)C`, for which the compound was classed as inactive in experiment [1], in experiment [2], in [4], in experiment [5], in experiment [7] and in experiment [8]. Further, the result in [9], in [10], in [17] and in [18] was inactive. The AC50 in experiment [3] was 49.8 µM (active); in experiment [6], 49.8 µM (active); in experiment [11], 11.8 µM (active); in experiment [12], 12.2 µM (active); in experiment [14], 87 µM (active); in experiment [15], 53.7 µM (active). The AC50 was 87.3 µM (active) in [19] and 2.51 µM (active) in [16].
